89 molecules from PubChem BioAssay AID588405 (Sanford-Burnham Center for Chemical Genomics, 2011) can be followed below.

The campaign covered roughly 360,000 compounds. About 6,200 (1.7%) were called active. The entries come from a sample that favours actives as a whole. Unmarked numbers belong to inactive results.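 The calls were made as follows: active = inhibition of at least 50% at 20 µM; inactive = the rest.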

This experiment can be described thus: Peg3 promoter-driven luciferase inhibitors, primary screen, cell-based, HeLa, luciferase luminescence (AID 588405). The note with it: HeLa PEG-Prom luciferase reporter, overnight, at 20 µM, active compounds read high.
`COc1cnc(-c2ccccn2)nc1Oc1ccc(C(C)(C)C)cc1`: the inhibition is -4.72%.

In the case of `Cc1cc(=O)oc2cc(OCC(=O)Nc3nnc(C4CC4)s3)ccc12`, the inhibition was 2.23%.

On to `CCOC(=O)Nc1ccc2c(c1)N(C(=O)CCCl)c1ccccc1[S@]2=O`, for which the inhibition is 84.1% (active).

Take `Cc1ccccc1NC(=S)N(CCCN1CCOCC1)Cc1cccs1`: the inhibition was -3.16%.

For the molecule `CCCN1CCn2c3c(c4cc(Br)ccc42)CCCC31` (centres undefined), the inhibition is -52.1%.

`CCN(CC)CCC(c1cc(OC)c(OC)c(OC)c1)c1c(OC)cc(OC)c2c(-c3ccccc3)cc(=O)oc12` (centres undefined): the inhibition was 27.4%.

In the case of `O=C(NCCN1CCOCC1)c1ccccc1N1C(=O)[C@@H]2Cc3c([nH]c4ccccc34)C(c3cccc(Cl)c3)N2C1=O` (some centres undefined), the inhibition is 20.3%.

Consider `Cc1nc(Nc2ccccc2F)c2nnn(Cc3ccccc3Cl)c2n1`, for which the inhibition is 8.32%.

Consider `COc1cc(/C=C/c2ccc(/C=C/c3cc(OC)c(OC)c(OC)c3)cc2)cc(OC)c1OC`, for which the inhibition is 61.8% (active).

As for `Cc1cc(-c2n[nH]c(=S)n2/N=C/C(Br)=C/c2ccccc2)n[nH]1`, the inhibition is 101% (active).

Take `Cc1nc2ccccc2c2oc(C(=O)NCCCN3CCC(C)CC3)cc12`: the inhibition is -9.23%.

`CCOC(=O)c1c(C)[nH]c(C)c1S(=O)(=O)NCCCc1ccco1`: the inhibition is -7.04%.

For the molecule `CC(C)[C@H](NC(=O)N1CC(=O)Nc2ccccc21)C(=O)N[C@@H](Cc1c[nH]c2ccccc12)C(=O)O`, the inhibition was 14.7%.

Turning to `COc1ccccc1CNC(=O)c1cc(-c2cc(Cl)ccc2C)n[nH]1`, the inhibition is 32.1%.

On to `OCCN1CCN(c2ncnc3c2ncn3[C@H]2CN(Cc3ccco3)C[C@@H](CO)O2)CC1`, for which the inhibition is -0.36%.

For the molecule `O=C(/C=C/c1ccc(Cl)c([N+](=O)[O-])c1)c1ccc(O)cc1`, the inhibition was 104% (active).

Consider `CSc1nc2ccc(S(=O)(=O)N3CCc4ccccc43)cc2s1`, for which the inhibition is 52.1% (active).

In the case of `O=C(/C=C/[C@H]1O[C@@H](n2cnc3c(NC(=O)c4ccccc4)ncnc32)[C@H](O)[C@@H]1O)NCc1ccccc1`, the inhibition is -2.88%.

For the molecule `O=C(NNc1c2ccccc2nc2ccccc12)c1cc2ccccc2cc1O`, the inhibition was 74.7% (active).

On to `CCOC(=O)C(=Cc1ccccc1)C(=O)c1ccccc1`, for which the inhibition is 103% (active).

On to `CCCNC(=O)C1(C)CCN1C(=O)Cc1ccc(-c2ccccc2)cc1` (centres undefined), for which the inhibition is -9.6%.

Take `CCCc1nc(N2CCN(C)CC2)c2sc(=S)n(-c3ccccc3)c2n1`: the inhibition is 30.8%.

`CNC(=O)c1cccc2nc3ccccc3nc12`: the inhibition was 6.22%.

Regarding `C/C(CC(=O)Nc1cccc(C(F)(F)F)c1)=N\NC(=O)C(=O)NCC(C)C`, the inhibition is -1.6%.

Regarding `COc1ccc(CN(C)C(=O)Cc2c[nH]c3ccccc23)c(OC)c1OC`, the inhibition is 13.2%.

For `CC(C)Oc1c(Br)cc(Br)cc1/C=N/NC(N)=S`, the inhibition is 48.7%.

As for `CC(=O)c1ccc(-c2cnc3c(NC=O)cc(-c4cccc(NS(C)(=O)=O)c4)cn23)cc1`, the inhibition is 48.1%.

`Cc1ccc(SCC(=O)N2CCN(c3ccc(F)cc3)CC2)cc1`: the inhibition was 8.76%.

As for `CCN(CC)CCC(c1ccc2c(c1)OCO2)c1c(OC)cc(OC)c2c(-c3ccccc3)cc(=O)oc12` (centres undefined), the inhibition is 56.4% (active).

As for `O=C(NNC(=O)c1ccccc1O)c1ccccc1O`, the inhibition was 23.7%.

Take `O=C(CN1C(=O)NC2(CCOc3ccccc32)C1=O)Nc1cccc([N+](=O)[O-])c1` (centres undefined): the inhibition was 10.4%.

`CCOC(=O)C1=CCC(c2ccc(F)cc2)N(S(=O)(=O)c2ccc(C)cc2)C1` (centres undefined): the inhibition is 18.4%.

Regarding `O=C(NC1CCCC1)C(c1c(F)cccc1Cl)N(C(=O)c1csnn1)C1CC1` (centres undefined), the inhibition is 16.7%.

On to `Cc1ccc(S(=O)(=O)CCC(=O)OCC(=O)N(C)Cc2ccccc2)cc1`, for which the inhibition was -2.43%.

Turning to `Cc1cc(C)c2[nH]c(=O)c(CN(Cc3ccccc3)C(=S)NCCCN(C)C)cc2c1`, the inhibition is 66.4% (active).

For `NC(c1csc(NC(=O)Nc2ccccc2Oc2ccccc2)n1)c1ccccc1Cl` (centres undefined), the inhibition was 58.1% (active).

For the molecule `CCOC(=O)c1cn(CC)c2cc(F)c(F)cc2c1=O`, the inhibition is -7.48%.

As for `COc1cc(C(O)c2nc(-c3cnn(C)c3)cs2)ccc1F` (centres undefined), the inhibition is 9.83%.

For the molecule `Cc1ccc(S(=O)Cc2ccc(C(=O)N3CCN(C4CCCCC4)CC3)o2)cc1` (centres undefined), the inhibition was 24.1%.

For the molecule `Cc1ccc2nc(-c3ccncc3)cc(C(=O)Nc3ccncc3)c2c1`, the inhibition was 70.2% (active).

With `CC(=O)Oc1ccc(Cn2c(C)c(C(=O)NCc3ccc(C#N)cc3)sc2=O)cc1`, the inhibition was 9.61%.

Turning to `N/C(=N\OC(=O)c1ccc([N+](=O)[O-])cc1)c1ccccn1`, the inhibition is 5.67%.

Take `COc1c(C)cc(C(=O)C2CCCN(S(=O)(=O)c3c(C)noc3C)C2)cc1C` (centres undefined): the inhibition is 34.8%.

In the case of `CC(C)c1ccc(CC(=O)N2CCC2(C)C(=O)NS(=O)(=O)c2ccc(C(C)(C)C)cc2)cc1` (centres undefined), the inhibition was 11.3%.

As to `O=C(O)c1ccc(N/N=C/c2ccc3ncccc3c2)cc1`, the inhibition was 70.7% (active).

In the case of `CC(C)C1C(=O)N(Cc2cn(CCC3OCCO3)nn2)CCS(=O)(=O)N1Cc1ccc(-c2ccccc2C(F)(F)F)cc1` (centres undefined), the inhibition is 12.5%.

For the molecule `CCC(C)N(C(=O)CSc1nnnn1-c1ccccc1OC)C1CCS(=O)(=O)C1` (centres undefined), the inhibition was 6.27%.

As for `Cc1oc2cc(Br)c(O)c(Br)c2c1C(=O)c1ccccc1`, the inhibition was -69.5%.

Turning to `CCc1nc2ccc(C(=O)NC3CCN(Cc4ccccc4)CC3)cn2c1N(C)CCN1CCOCC1`, the inhibition was -22.2%.

Take `COc1ccc(NC(=O)C2(C)Cc3c(-c4cccc(NC(C)=O)c4)ccnc3O2)cc1` (centres undefined): the inhibition was -10.2%.

Take `O=c1c2ccccc2ncn1/N=C/c1ccccc1`: the inhibition is -247%.

For the molecule `CCc1nc2c(OCc3cccc(OC)c3)cccn2c1N(C)C(=O)C(C)C`, the inhibition was 17.8%.

Take `Cc1cc(Cl)nc(NC(=O)Nc2cccc(Cl)c2)n1`: the inhibition was -174%.

Take `COCC(C)NC(=O)COc1nncc2ccccc12` (centres undefined): the inhibition is 0.55%.

Regarding `COCCn1c(=S)[nH]c2cc(C(=O)NCCc3ccc(OC)c(OC)c3)ccc2c1=O`, the inhibition is 17.6%.

On to `NC(=O)CSc1nnc(NC(=O)c2ccc(Br)o2)s1`, for which the inhibition was -5.94%.

For `CC1CCN(c2nc3c(c(=O)[nH]c(=O)n3C)n2CCCc2ccccc2)CC1`, the inhibition was -2.12%.

Consider `CN1C(=O)c2ccccc2C(C(=O)NCCCN2CCCC2)C1c1c[nH]c2ccccc12` (centres undefined), for which the inhibition is -1.25%.

Regarding `c1ccc2c(CCN3CCNC[C@H]3Cc3cccc4ccccc34)cccc2c1`, the inhibition is -8.29%.

`COc1ccc(S(=O)(=O)N2CCCCCC2)cc1C(=O)N(C)Cc1cccc(OC)c1OC`: the inhibition is 5.19%.

For the molecule `COc1cc(/C=C2/C(=O)ON=C2C)ccc1OCc1ccccc1F`, the inhibition was 66.5% (active).

On to `O=C(COc1ccc(-n2cnnn2)cc1)Nc1ccccc1Cl`, for which the inhibition was -1.45%.

For the molecule `COc1ccc(-c2nc(N)ncc2-c2ccc(Cl)cc2)c(O)c1`, the inhibition was 53.7% (active).

Take `COc1ccc(OC)c(C(O)c2nc3ccccc3n2C)c1` (centres undefined): the inhibition is 0.26%.

In the case of `CN(Cc1ccccc1F)C(=O)C(Cc1ccccc1)NC(=O)c1ccccc1` (centres undefined), the inhibition is 53.2% (active).

Regarding `c1ccc2c(c1)CSc1sccc1C2=C1CCNCC1`, the inhibition was 33.5%.

For the molecule `OC[C@@H]1CN(Cc2cccs2)C[C@H](n2cnc3c(Nc4ccccc4)ncnc32)O1`, the inhibition is -9.51%.

Take `CN[C@H](C(=O)NC[C@H]1O[C@@H](n2cnc3c(N)ncnc32)[C@H](O)[C@@H]1O)[C@@H](C)OCc1ccccc1`: the inhibition is -6.23%.

With `CC(C)C[C@H](CO)Nc1nc(N(C)c2cccc(Cl)c2)c2ncn(C(C)C)c2n1`, the inhibition is 12.4%.

Regarding `CCCNC(=O)C1(C)CCN(C(=O)c2ccc(F)cc2Cl)C1` (centres undefined), the inhibition is 1.51%.

In the case of `CCc1ccc(C2N3CC4([N+](=O)[O-])CN2CC([N+](=O)[O-])(C3)C4(C)C)cc1` (centres undefined), the inhibition was 27.3%.

For the molecule `CN1OC[C@@H]2CN(S(=O)(=O)c3cccc(C(F)(F)F)c3)[C@H](c3ccc(-c4cc5ccccc5o4)cc3)C[C@@H]21`, the inhibition is 68.8% (active).

As to `CCCNC(=O)N1CCN(C(=O)NCCC)CC1`, the inhibition is 7.21%.

As to `CCN1C(=O)[C@@H]2[C@@H]3CN(S(=O)(=O)c4ccccc4C)[C@@H](c4ccc(Cl)cc4)[C@@H]3C(=O)C[C@@H]2C1=O`, the inhibition was -51.1%.

Regarding `O=C(c1snnc1-c1ccccc1)N1CCOCC1`, the inhibition is 11.7%.

For `CC1C(=O)N(Cc2ccccc2)c2ccccc2N1C(=O)c1ccccc1` (centres undefined), the inhibition is 21.3%.

Regarding `O=S1(=O)CC(N2CCN(c3ccccn3)CC2)CN1Cc1ccc(F)cc1` (centres undefined), the inhibition is 10.9%.

For the molecule `NC(c1ccccc1)c1csc(NC(=O)Nc2cccc(C(F)(F)F)c2)n1` (centres undefined), the inhibition is 113% (active).

`CN(Cc1ccccc1F)c1cc2c(c3c1ccn3C)C1CCC2O1` (centres undefined): the inhibition is 33.1%.

Regarding `O=C(Cc1ccc(-n2c(=O)[nH]c3ccccc3c2=O)cc1)N1CCN(c2cccc(Cl)c2)CC1`, the inhibition is 9.68%.

Regarding `O=C(NC(Cc1ccccc1)C(=O)N1CCCC1C(=O)O)c1ccccc1` (centres undefined), the inhibition was 11.6%.

Consider `COc1cccc(-n2c(=S)[nH]c3c(oc4ccccc43)c2=O)c1`, for which the inhibition was -22.9%.

On to `COc1ccc(C(=O)/C=C/Nc2ccccn2)cc1`, for which the inhibition was 63% (active).

In the case of `CCOC(=O)Nc1ccc2c(c1)N(C(=O)CN1CCN3CCCC3C1)c1ccccc1CC2` (centres undefined), the inhibition is 0.5%.

On to `Cc1ccc2c(Cl)c(C(=O)Nc3nn[nH]n3)sc2c1`, for which the inhibition is -5.87%.

Consider `CC(=O)NC(c1ccccc1)c1nc(-c2cccc(C(C)C)c2)cs1` (centres undefined), for which the inhibition is 4.34%.

For the molecule `CCCC(=O)N1CCC1(C)C(=O)NCc1ccc(SC)cc1` (centres undefined), the inhibition is -5.97%.

Take `Cn1c(Nc2ccc(F)cc2)nc2cc(-c3ccsc3)sc2c1=O`: the inhibition was -53.6%.

`CC1(C(=O)NS(=O)(=O)Cc2cccc(Cl)c2)CCN1C(=O)Cc1ccccc1` (centres undefined): the inhibition is 8.1%.
